Entries with a potency or affinity are not part of this list. The source made the active and inactive calls. No rule for the calls is given here.
Test: HEK293 cell cytotoxicity, dose response, cytotoxicity control, plate reader, cherry-picked samples (AID 743446)
Conditions: hits give low values; at 26 µM unless noted

Row | SMILES | max activity
1 | COc1ccc(C(=O)Nc2ccc3ncccc3c2)cc1 | -20.3% (inactive)
2 | Cc1noc(C)c1S(=O)(=O)Nc1cccc2c1O[C@H](CN(C)C(=O)Nc1ccc(F)cc1)[C@H](C)CN([C@H](C)CO)C2=O | -6.26% (inactive)
3 | CCc1nc(Sc2nnnn2-c2ccccc2)c2c3c(sc2n1)CCCC3 | -13.3% (inactive)
4 | CC(=O)c1c(C)[nH]c(C(=O)CN2C(=O)NC(C)(c3ccc(C)cc3)C2=O)c1C (stereo not given) | 39.5% (inactive)
5 | O=C(Nc1cccc(C(=O)O)c1)Nc1ccc2c(c1)OCO2 | -18.7% [at 0.195 µM] (inactive)
6 | C[C@H](CO)N1C[C@H](C)[C@H](CN(C)C(=O)Nc2ccc3c(c2)OCO3)OCCCC[C@H](C)Oc2ccc(NC(=O)NC3CCCCC3)cc2C1=O | -16.6% (inactive)
7 | COc1ccc2oc(-c3ccccc3)cc(=O)c2c1 | -14.7% [at 12 µM] (inactive)
8 | O=C(Nc1ccc(Cl)cc1)Nc1ccccc1C(=O)O | 16.5% [at 0.1 µM] (inactive)
9 | COc1cc(C(=O)Nc2nc(-c3cccs3)cs2)cc(OC)c1OC | 53.9% [at 6 µM] (inactive)
10 | O=C(Nc1cccc(C(=O)O)c1)Nc1ccccc1Cl | -26.9% [at 6 µM] (inactive)
11 | c1ccc(COc2cccc(-c3cc4nc(NCCCn5ccnc5)ccn4n3)c2)cc1 | 48.7% [at 0.195 µM] (inactive)
12 | C[C@H]1CN([C@@H](C)CO)C(=O)c2cc(C#CCc3ccccc3)cnc2O[C@H]1CN(C)Cc1ccccc1 | 13.9% [at 3 µM] (inactive)
13 | CCn1cc(S(=O)(=O)Nc2cccnc2)cn1 | 9.79% [at 0.38 µM] (inactive)
14 | COC(=O)c1ccc2nc(-c3cccc(N)c3)cn2c1 | 9.42% [at 0.195 µM] (inactive)
15 | COc1ccc(S(=O)(=O)N2CCN(C(=O)c3ccc(C)o3)CC2)cc1 | 29.4% [at 0.195 µM] (inactive)
16 | Cc1ccc(S(=O)(=O)N2CCCCC2)cc1NC(=O)c1ccc2c(=O)n3c(nc2c1)CCCCC3 | 45.8% [at 6 µM] (inactive)
17 | CC1CN(C(=O)c2cccc(S(=O)(=O)Nc3cc(Cl)ccc3Cl)c2)CC(C)O1 (stereo not given) | 5.34% (inactive)
18 | COc1ccc(C(=O)Nc2ccc3ccccc3n2)c(OC)c1OC | -6.81% [at 0.1 µM] (inactive)

Row | SMILES | max activity
19 | CCOC(=O)Nc1ccc(N2CCOCC2)c(S(=O)(=O)Nc2ccc(Cl)cc2)c1 | -19.3% (inactive)
20 | Cc1ccsc1/C=N/Nc1cccc(C(=O)O)c1 | 25.6% [at 0.8 µM] (inactive)
21 | Cc1ccc(C(=O)Nc2ccc3c(c2)OCCO3)cc1 | 17.1% [at 0.05 µM] (inactive)
22 | COc1ccc(S(=O)(=O)N(C)C[C@@H]2OCc3cnnn3CCCC(=O)N([C@@H](C)CO)C[C@H]2C)cc1 | 0% [setting not given] (inactive)
23 | O=C(O)c1ccc(Nc2nc3c(s2)CCCC3)cc1 | 49.8% [at 12 µM] (inactive)
24 | CCOC(=O)c1cn2nc(N3CCCCC3)ccc2n1 | -14% [at 3 µM] (inactive)
25 | Cc1ccc(S(=O)(=O)N2CCCc3nc(-c4ccc(F)cc4)ccc32)cc1 | 43.2% [at 12 µM] (inactive)
26 | Cc1cc(C)c(C)c(S(=O)(=O)N2CCN(c3ncnc4ccccc34)CC2)c1C | 62% [at 1.6 µM] (inactive)
27 | C[C@H](CO)N1C[C@H](C)[C@@H](CN(C)S(=O)(=O)c2cccs2)Oc2c(cccc2N(C)C)C1=O | 11.4% [at 6 µM] (inactive)
28 | Cc1ccccc1S(=O)(=O)N1[C@H](C#N)[C@H](c2ccc(C#CC3CCCCC3)cc2)[C@H]1CO | 29.2% [at 3 µM] (inactive)
29 | Cc1ccccc1N=CC1=C(O)c2ccccc2C1=O | 12.1% [at 0.05 µM] (inactive)
30 | Cc1nc2c(OCCC3CCCCC3)cccn2c1N(C)C(=O)CCC1CCCC1 | -22.5% [at 6 µM] (inactive)
31 | CCN(CC)S(=O)(=O)c1cc(C(=O)OCC(=O)Nc2ccc(-c3nc4ccc(C)cc4s3)cc2)ccc1F | -18.3% (inactive)
32 | CC(C)(C)n1ncc2c(=O)n(CC(=O)OCc3ccccc3)cnc21 | -10.3% [at 0.38 µM] (inactive)
33 | COc1ccccc1C=NNC(=O)c1ccncc1 | 20.7% (inactive)
34 | CC(=O)c1ccc(S(=O)(=O)N2CCC(NC(=O)Nc3cccc(F)c3)CC2)cc1 | 28.3% [at 3 µM] (inactive)
35 | O=C(NCCc1ccccc1)c1ccc2c(c1)OCCO2 | 15.3% [at 0.195 µM] (inactive)
